# NCF1 inh: blocks human p47phox regulatory protein of NADPH oxidases; p47phox/p22phox peptide binding, fluorescence polarization, 2 h; AID 1274; actives 0.53% (n = 220,000); P14598; inhibition, % at 24.7 µM;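 active = inhibition above about 30%, limit read from the data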;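 note: 0% = p47phox with labelled peptide and 100% = labelled peptide alone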
# Target sequence (P14598 whole entry, looked up): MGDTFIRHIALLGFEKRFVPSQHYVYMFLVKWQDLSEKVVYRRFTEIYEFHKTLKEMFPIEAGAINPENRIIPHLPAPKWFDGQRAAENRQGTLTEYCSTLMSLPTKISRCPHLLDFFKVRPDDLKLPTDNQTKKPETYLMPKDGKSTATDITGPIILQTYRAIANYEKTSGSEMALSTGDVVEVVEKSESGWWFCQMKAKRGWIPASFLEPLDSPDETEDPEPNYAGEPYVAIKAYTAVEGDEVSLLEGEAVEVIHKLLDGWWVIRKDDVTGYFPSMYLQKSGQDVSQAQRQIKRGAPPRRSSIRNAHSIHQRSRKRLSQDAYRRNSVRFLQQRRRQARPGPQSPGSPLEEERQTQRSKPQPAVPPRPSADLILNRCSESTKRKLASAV
# 14-3-3 Bad PPI: disrupts binding of bovine 14-3-3 zeta to phospho-Bad peptide; P63103; TR-FRET 14-3-3zeta/Dy647-pBad peptide displacement, 1 h; inhibition, % at 21.7 µM; actives 0.71% (n = 220,000); AID 781;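 active = inhibition above about 70%, limit read from the data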;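 note: 0% = full 14-3-3 plus peptide FRET controls and 100% = background without 14-3-3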
# m-calpain inh: inhibitors of pig calpain II. actives 0.37% (n = 220,000). inhibition, % at 16 µM. purified calpain II, fluorogenic peptide substrate, 30 min;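 active = inhibition above about 50%, limit read from the data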
# Bim-Mcl-1: disrupts Bim peptide binding to human Mcl-1. inhibition, % at 10 µM. Q07820. AID 1009. Bead-based flow cytometry, Bim peptide-Mcl-1 binding. actives 0.1% (n = 190,000); in the data active = inhibition above about 40%;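 note: 0% = no compound tracer wells and 100% = peptide blocker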
# Mcl1 Noxa PPI: disrupts binding of human Mcl-1 to Noxa peptide | Q07820 | TR-FRET Mcl-1/Noxa peptide binding, 2 h | inhibition, % at 21.7 µM | actives 1.5% (n = 220,000) | AID 1022;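 active = compounds that cut the protein-peptide binding signal by more than 50% relative to plate controls in a single-dose test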;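 note: His-tagged Mcl-1 with rhodamine Noxa BH3 peptide and terbium anti-His antibody; 0% = Mcl-1 plus Noxa peptide wells and 100% = peptide-only wells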
# Mcl1 Bid PPI: disrupts binding of human Mcl-1 to Bid peptide; inhibition, % at 21.7 µM; AID 1021; TR-FRET Mcl-1/Bid-Dy647 peptide binding, 1536-well; Q07820; actives 0.97% (n = 220,000);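 active = compounds that cut the binding signal by more than half at the single screening dose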;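 note: His-tagged Mcl-1 with europium anti-His antibody binding Bid BH3 peptide; 0% = Mcl-1 plus peptide wells and 100% = peptide-only wells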
# * hit, by the source's call; x = no result shown; [ ] = remark or other dose. Compounds with a hit are over-represented: about 3.4% of the library has one in this group of screens.
SMILES,NCF1 inh,14-3-3 Bad PPI,m-calpain inh,Bim-Mcl-1,Mcl1 Noxa PPI,Mcl1 Bid PPI
c1ccc(Oc2cccc(OCCn3cncn3)c2)cc1,7,65,4,-1,32,59*
Cc1ccccc1C(=O)c1cccn1CC(=O)NCCN1CCN(c2cccc(C)c2C)CC1,-4,-7,-41,1,-20,-14
O=C(NNC(=O)c1ccc(Br)o1)c1ccc(NC(=O)c2ccccc2)cc1,-2,5,-1,-9,4,2
COc1ccc(COC(=O)NNC(=O)c2ccccc2Cl)cc1,14,10,24,47*,-25,-8
O=C(c1ccccc1)N1CCN(c2ccc([N+](=O)[O-])c(NCC3CCCO3)c2)CC1 (stereo unspecified),-4,0,-5,0,13,-15
CCN1CCCc2cc(CN(CCN3CCOCC3)C(=S)Nc3ccccc3C)ccc21,-14,-6,-40,-1,72*,-99
C/C(=N/NC(=O)CNS(=O)(=O)c1ccc(C)cc1)c1cccc([N+](=O)[O-])c1,-1,-3,-15,0,-17,-13
CCOC(=O)C1CCN(Cc2ccc(O)c(OC)c2)CC1,-3,84*,-9,-1,10,18
Cc1cc(N2CCCC2)nc2ccc(NC(=S)NC(C)C)cc12,4,-5,-30,-2,61*,-25
COc1cccc2c1C(=O)c1c(O)c3c(c(O)c1C2=O)C[C@@](O)(C(=O)CO)C[C@@H]3O[C@H]1C[C@H](N)[C@H](O)[C@H](C)O1,-253,96*[fluorescence artefact?],-53,34,60*,10
C=CCN1CC(C(=O)N2CCC(Cc3ccc(Cl)cc3)(C(=O)OCC)CC2)CC1=O (stereo unspecified),-8,4,-32,x,-20,-12
N/C(=N\OC(=O)COc1ccc2ccccc2c1)c1cccnc1,3,2,-8,-6,3,61*
Nc1cc2c(cc1[N+](=O)[O-])OCO2,x,31,-10,3,79*,14
CCOC(=O)C1C(=O)NC(c2ccccc2)=NC1c1ccc(Br)cc1 (stereo unspecified),-4,-2,17,0,-19,-4
CCOC(=O)c1c(C)oc2c1c(C(c1ccccc1)N1CCOCC1)c(O)c1ccccc12 (stereo unspecified),2,1,-20,1,58*,60*
CN(C(=O)CSc1nnc(Nc2ccccc2)s1)c1c(N)n(Cc2ccccc2)c(=O)[nH]c1=O,-11,-4,19,8,53*,-18
O=C(NC1CCCCC1)C(c1ccc(F)cc1)N(Cc1ccco1)C(=O)CN1C(=O)c2ccccc2S1(=O)=O (stereo unspecified),2,13,18,-4,-19,2
CN(C)n1cnc2ccsc2c1=O,-3,26,-32,1,6,-9
CCOc1ccc(NC(=O)COn2nnc3ccc(S(=O)(=O)N4CCOCC4)cc32)cc1,-4,-2,17,-1,71*,-10
O=C(O)c1cccc(S(=O)(=O)Nc2ccc([N+](=O)[O-])cc2O)c1,-6,-1,-14,x,-12,-110
Cc1cc(C)cc(-n2cccc2/C=C2/C(=N)N3C(=NC2=O)SN=C3S(C)(=O)=O)c1,-115,-2,1,3,34,-12
COc1ccc(N2C(=O)NC(NC(=O)c3cccnc3)(C(F)(F)F)C2=O)cc1 (stereo unspecified),-6,-3,20,3,-2,-5
CC(c1nccs1)N(C)c1nc2nonc2nc1N(C)C (stereo unspecified),-2,-12,-18,-3,-4,-4
O=C(NCc1ccco1)c1sc(=S)n2c1[nH]c(=O)c1ccccc12,-42,43,-15,-2,73*,-30
O/N=C/C1=C(Cl)c2ccccc2CC1,-2,-6,-3,0,11,-16
SMILES,NCF1 inh,14-3-3 Bad PPI,m-calpain inh,Bim-Mcl-1,Mcl1 Noxa PPI,Mcl1 Bid PPI
Cc1ccc2nc(NC(=O)c3ccc(N4C(=O)CCC4=O)cc3)sc2c1,-29,0,-42,1,58*,0
CC1CC(C)CN(C(=O)C(NS(=O)(=O)c2ccc(Br)s2)c2ccccc2)C1 (stereo unspecified),-1,6,22,0,11,-12
COc1ccccc1CN(C(=O)CCl)C(C(=O)NC1CCCCC1)c1ccncc1 (stereo unspecified),43*,52,-27,2,35,20
O=C(CC(CC(=O)c1ccc(Br)cc1)c1cccnc1)c1ccc(Br)cc1,-38,-2,-11,x,7,-32
Cc1cc(C)cc(NC(=O)CSc2cc(C(=O)c3nccn3C)c3ccccc3n2)c1,-1,-5,-11,-4,6,-9
CC(=O)N1CCN(CC(=O)Nc2c(Cl)cccc2Cl)CC1,-8,76*,-19,-1,25,34
Cc1cccc(NC(=O)c2cccc3c2C(=O)c2ccccc2-3)c1,-5,-3,16,0,11,-10
Cc1ccc(Cl)cc1NC(=S)N(CCCN1CCN(C)CC1)Cc1ccco1,2,-10,-3,-3,13,-48
Cc1[nH]n(C(N)=S)c(=O)c1N=Nc1ccc(S(=O)(=O)N2CCCCCC2)cc1,-24,-21,3,51*,-26,-258
Cn1c(NC(=O)/C=C/c2c(F)cccc2Cl)cc(=O)n(C)c1=O,-8,-18,-35,-3,1,-8
CCN(CC)CCNC(=O)/C(=C/c1cn(C)c2ccccc12)NC(=O)c1ccc(OC)c(OC)c1,-12,-7,5,x,3,95*
O=C(COC(=O)c1cncc(Br)c1)NCc1ccc(F)cc1,-10,-2,-15,0,7,-24
CC(=O)Nc1ccc(NC2=C(Cl)C(=O)c3ccccc3C2=O)cc1,12,0,33,-4,40,-23
O=C(/C=C/c1cc2ccccc2o1)c1ccccc1O,2,2,21,x,-15,4
Cc1ccc(C)c(NS(=O)(=O)c2ccc3[nH]c(=O)oc3c2)c1,-25,14,-49,0,59*,-57
CCN(c1ccc(NC(=O)COC(=O)c2cccs2)cc1)C(C)C,-2,-8,19,0,87*,-44
CCN1C(=O)/C(=C\c2ccc(-c3ccc([N+](=O)[O-])cc3OC)o2)SC1=Nc1cccc(C(=O)O)c1,-12,60,28,-6,98*,70*
CSc1nc2cc(Oc3cccc(Cl)c3Cl)c(Cl)cc2[nH]1,-18,3,61*,-3,5,5
CC(C)(CO)NCC(O)Cn1cc(C=O)c2ccccc21 (stereo unspecified),2,100*,-2,-1,16,-14
NNC(=O)c1cccc(COc2cccc(Br)c2)c1,5,-3,-20,-1,-17,-12
O=Cc1cn(CC(O)CN2CCCCC2)c2ccccc12 (stereo unspecified),-4,-14,-26,0,1,-44
O=C(c1sc2cc([N+](=O)[O-])ccc2c1Cl)N1CCOCC1,10,21,8,-2,7,-29
C=CCOc1c2ccc(C(=O)NCc3ccccc3OC)cc2nn1C,-1,-1,-438,0,10,64*
CCC(C)NC(=O)C(Sc1ccccc1)c1ccccc1 (stereo unspecified),-1,-4,-9,1,17,-19
